Screens (PubChem)
HCV inhibitor: qHTS Assay for Inhibitors of Hepatitis C Virus (HCV); actives 3.4% (n = 340,000); Huh7.5.1 HCVcc-Cre infection, luciferase reporter, 44 h; Potency, µM (series often up to 41.8 µM), without a hit: top-dose activity change, negative = inhibition, actives largely listed as inhibitors; AID 651820, 2012; active = well fitted inhibition curve with a large enough effect; inconclusive = small, poorly fitted or top-dose-only effect, or another doubt; inactive = no such curve, though single readings can be large or run the other way; also: potency is read from the fitted curve at half-maximal effect; % is scaled to controls: 0 for no effect and ±100 for the full control effect
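1,000 cells/well; 4 h culture; + compound; + HCVcc-Cre (~0.5 moi); 44 h; luciferase substrate, RT 15 min; read 15 sec.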
LASV entry inh: qHTS for Inhibitors of binding or entry into cells for Lassa Virus | Lassa virus pseudotype entry inhibition, cell reporter | Potency, µM (highest dose often 37.9 µM), without a hit: at the top dose activity change, negative = inhibition, usual class: inhibitors | actives 1.2% (n = 300,000) | AID 540256, 2011; calls by dose curve; tested in HEK293 cells; also: potency is read from the fitted curve at half-maximal effect; % is scaled to controls: 0 for no effect and ±100 for the full control effect; nearly all actives have a fitted effect of over 50% in size
HCMV antiviral: qHTS Assay for inhibitors of the human cytomegalovirus (HCMV); HFF cells, HCMV-luciferase reporter, 72 h; stronger effect = lower value; activity change, negative = inhibition, % at 57.5 µM; actives 4.5% (n = 410,000); AID 1259415, 2018; in the data active = activity change below about -60%; inconclusive = no clear call, values can overlap the other calls; inactive = above about -39%; also: % is scaled to controls: 0 for no effect and ±100 for the full control effect
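Human foreskin fibroblasts infected with luciferase-reporter HCMV at MOI 1 PFU/cell, compounds at two doses. Luciferase measured 72 h post infection; normalized to buffer-only basal and Salinomycin (10uM) controls.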
FMDV antiviral: High Throughput Screening for Foot and Mouth Disease Virus Antivirals | AID 1159524, 2015 | FMDV antiviral cell-based qHTS | Potency, µM (series often up to 57.9 µM), for inactives: at the highest dose activity change, negative = inhibition, usual class: inhibitors | actives 1.2% (n = 410,000); calls by dose curve; tested in HEK293T cells; also: read-out not given here; potency is read from the fitted curve at half-maximal effect; % is scaled to controls: 0 for no effect and ±100 for the full control effect; nearly all actives have a fitted effect of over 45% in size
Marburg entry inh: qHTS for inhibitors of binding or entry into cells for Marburg Virus | Marburg virus pseudotyped entry inhibition, cell reporter | Potency, µM (titrated, usually from 37.8 µM), inactives show at the highest dose activity change, negative = inhibition, hits mostly inhibitors | actives 1.8% (n = 300,000); calls by dose curve; tested in HEK293 cells; also: potency is read from the fitted curve at half-maximal effect; % is scaled to controls: 0 for no effect and ±100 for the full control effect
SARS PLP yeast: qHTS of Yeast-based Assay for SARS-CoV PLP | AID 485353, 2010 | Potency, µM (highest dose often 32.9 µM), for inactives: top-dose activity, positive = growth rescue, hits mostly activators | actives 0.19% (n = 330,000) | S. cerevisiae expressing SARS-CoV PLpro, growth rescue; calls by dose curve; also: potency is read from the fitted curve at half-maximal effect; 0% is about no effect; nearly all actives have a fitted effect of over 55% in size
Active calls of the source: *; ? = inconclusive; . = no result given; [ ] = remark or other dose. Shown are actives, neighbours in structure and some others; about 8% of the full set was active somewhere.

SMILES	HCV inhibitor	LASV entry inh	HCMV antiviral	FMDV antiviral	Marburg entry inh	SARS PLP yeast
Cn1c(-c2ccccc2)c(/C=N/NC(=O)c2ccc(O)cc2)c2ccccc21	10µM*	.	35	3%	.	-1%
Cc1nc2ccccc2c2oc(C(=O)NCC3COc4ccccc4O3)cc12 (stereo not given)	10µM*	21µM*	?	?	?	-3%
O=C(C1CCCN(c2ncnc3c2nc2n3CCCCC2)C1)N1CCN(c2ccc(Cl)cc2)CC1 (stereo not given)	?	?	-83*	?	?	-12%
Cc1nc(N(CCO)C2CCCCC2)c2nnn(Cc3ccccc3)c2n1	-12%	-10%[46.1 µM]	-15	-18%	10µM*	-2%
N#C/C(=C(/O)Cc1ccccc1)P(=O)(c1ccccc1)c1ccccc1	20%	-4%[46.1 µM]	-5	27%	2%[46.1 µM]	0%
Oc1ccc(C[C@@H]2CNC(=S)N2CCCCC2CCCCC2)cc1	-28%	.	-31	34%	.	0%
Cc1ccc([N+](=O)[O-])cc1N	4%	13%	39	3%	-5%	-2%
CCOC(=O)[C@@H]1[C@H]2COc3ccc(Br)cc3[C@H]2N2C(=O)N(c3cccc(Cl)c3)C(=O)[C@]12C	-20%	.	-10	-17%	.	-1%
Oc1c(Cl)cc(CN2CCOCC2)c2cccnc12	2.5µM*	.	-99*	-25%	.	-10%
N#Cc1ccccc1NC(=O)CSC1=Nc2ccccc2C2CC=NN12 (stereo not given)	-12%	-1%	-60*	?	1%[46.1 µM]	-2%
CCN(CC)CCN(C(=O)C1=COCCO1)c1nc2cc(C)cc(C)c2s1	?	-14%	-21	?	11µM*	-3%
Oc1ccc(C2=NNC(=NCc3ccc4c(c3)OCO4)SC2)c(O)c1	-15%	-12%	-9	52%	?	26%
Clc1ccc(OCCCN2CCCC2)cc1Cl	?	?	10	-5%	?	-5%
O=C(N/N=C/c1ccc([N+](=O)[O-])s1)c1cccc(Br)c1	?	-29%	-69*	?	?	-44%
CC(NC(=O)C1CCOCC1)c1nnc2n1CCN(Cc1ccc(F)cc1)CC2 (stereo not given)	.	.	.	-11%	.	.
C[C@@H]1CCCCO[C@H](CN(C)C(=O)c2ccccc2)[C@@H](C)CN([C@H](C)CO)C(=O)c2cc(NC(=O)c3ccncc3)ccc2O1	.	.	13	-16%	.	.
COCc1cc(C)nc(SCC[N+](C)(C)CC(=O)Nc2ccccc2)c1C#N	28%	6%	-30	-5%	-2%[46.1 µM]	3%
CC(O)(COc1ccccc1)c1ccc2c(c1)CN(Cc1cccc3ncccc13)CCO2 (stereo not given)	.	.	.	-24%	.	.
COc1ccc(CC2(CO)CCN(Cc3cnn(-c4ccc(F)cc4)c3)CC2)cc1	10µM*	.	-10	?	.	0%
Cc1cc2n(n1)C(c1ccccc1)Nc1ccccc1-2 (stereo not given)	25µM*	?	19	5%	3%	-5%
CCOC(=O)c1cnn2c(C)cc(-c3ccccc3)nc12	10µM*	7%	42	40%	9%	-6%
CCOC(=O)c1nn(-c2ccc(C)c(C)c2)c(=O)c2c(N)scc12	6.3µM*	-13%	-21	-19%	-22%	-2%
CNC[C@H](Cc1ccccc1)NC[C@@H](Cc1cccc2ccccc12)NCCc1ccc(C)cc1	14%	.	?	-28%	.	-11%
COC(=O)[C@@H](NCc1cccc(CN[C@H](C(=O)OC)c2ccccc2)c1)c1ccccc1	?	.	?	?	.	-13%
CC1CN(Cc2cccn2-c2cccnc2)Cc2cc(Cl)ccc2O1 (stereo not given)	.	.	.	-13%	.	.
SMILES	HCV inhibitor	LASV entry inh	HCMV antiviral	FMDV antiviral	Marburg entry inh	SARS PLP yeast
O=C1[C@@H]2[C@H](ON(c3ccccc3)[C@H]2c2ccncc2)C(=O)N1c1ccccc1	.	.	.	.	18%	.
Cc1c(Cl)cccc1NC(=S)NCCc1ccc(C(F)(F)F)cc1	11µM*	?	-33	-22%	10µM*	-24%
COc1ccc(OCc2nc3c4c(ncn3n2)-c2ccccc2CC42CCCC2)cc1	?	-4%	?	?	?	17%
CCc1nc(SCCO)c2oc3ccccc3c2n1	10µM*	16%	36	-23%	14%	7%
CN(Cc1cccc(-c2cccnc2)c1)C(=O)Oc1ccc([N+](=O)[O-])cc1	.	.	-40	35µM*	.	.
COc1ccc(-c2csc(NC(=O)c3ccc(OCC(=O)N4CCOCC4)c(OC)c3)n2)cc1OC	?	?	-82*	14µM*	11µM*	-17%
CCC1CN(C(=O)N2CCC(C(=O)NCCc3ccc(C)cc3)CC2)c2ccccc2O1 (stereo not given)	.	4%[46.1 µM]	30	?	.	.
COC(=O)C1(C(=O)OC)c2cc3c(cc2CN(S(=O)(=O)c2ccc(C)cc2)C1CC(C)=O)OCO3 (stereo not given)	.	.	17	0%	.	.
CN1CCN(c2ccc(Cl)cc2NC(=O)/C=C/c2cccc(F)c2)CC1	?	-15%[46.1 µM]	26	0%	5µM*	-1%
COc1ccc(C(=O)NCCc2nnc3n2CCN(CC2CC=CCC2)CC3)cc1 (stereo not given)	.	.	.	-19%	.	.
CCN1CCC(N(Cc2ccc3c(c2)OCO3)C(=O)Nc2ccccc2OC)CC1	.	-6%[46.1 µM]	-5	-19%	.	.
O=c1[nH]c(-c2ccccn2)nc2sc(-c3ccccc3)cc12	1.6µM*	2.2µM*	-112*	-67%	?	-1%
C[C@H](CO)N1C[C@H](C)[C@@H](CN(C)CC2CC2)Oc2c(NC(=O)C3CC3)cccc2C1=O	25%[8.37 µM]	.	6	32%	.	.
Cc1cc(C)cc(NC(=O)CCS(=O)(=O)c2cccc3nsnc23)c1	.	13%[46.1 µM]	15	1%	0%[46.1 µM]	.
O=S(=O)(c1ccccc1)N1CCC2(CC1)CN(c1ccncc1)C2	.	.	.	-17%	.	.
C=CC[C@@H]1C=C(C(=O)OC)N(C(=O)C(F)(F)F)[C@@H](c2ccccc2Br)[C@@H]1C	.	.	.	.	9%[14.2 µM]	.
Cc1c(C(=O)NCCN2CCOCC2)oc2ccc(S(=O)(=O)N3CCCCCC3)cc12	-3%	-23%	-100*	-5%	-12%[46.1 µM]	8%
COC(=O)CCS(=O)(=O)c1nc(-c2ccccc2)cc(C(F)(F)F)n1	?	23µM*	.	16µM*	?	-31%
CCOc1ccc(CCN2C(=S)N([C@@H](CC(C)C)CN3CCCC3CN3C(=S)NC[C@@H]3CC(C)C)C[C@@H]2Cc2ccc(O)cc2)cc1 (stereo not given in full)	0.56µM*	.	-40	-23%	.	.
COc1ccc(C=C2c3ccccc3C(=O)c3ccccc32)c(OC)c1	.	.	-88*	.	.	0%
